Pf apPOL inh – Pf-apPOL DNA polymerase inhibition; Recombinant Pf-apPOL, molecular beacon fluorescence, 1.5 h; inhibition, % at 10 µM; actives 0.25% (n = 210,000); AID 1794808
mHTT-CaM PPI inh – disrupts binding of mutant huntingtin to calmodulin; actives 3.6% (n = 190,000); P42858; AlphaScreen His-mHTT/GST-CaM binding, luminescence; AID 1671202; inhibition, % at 15 µM
Numbers stand for hits; . = inactive; / = not tested or not shown; ! = not active in a repeat. Only some compounds are listed: those with a hit (about 3.5% of all), similar ones and a draw of the others. Rule as the data show it: active = inhibition above about 50%; inactive = the rest.

SMILES | Pf apPOL inh | mHTT-CaM PPI inh
O=C(Nc1ccc2c(c1)OCO2)C1CCN(c2cc(N3CCCC3)ncn2)CC1 | . | 61
O=C1NC(=O)/C(=C/c2cc(Cl)cc(Cl)c2O)S1 | . | 86
CCc1ccc(C2CC(c3ccc(OC)c(OC)c3)n3ncnc3N2)cc1 (centres undefined) | . | .
COc1ccc(Br)cc1C1=N/C(=C/c2cccc(F)c2)C(=O)O1 | . | .
CC(C)Oc1ccc(C(=O)NCC2(O)CCCC2)cc1 | . | .
COc1ccc(C(CC(=O)N2CCCC2)c2c(OC)cc(OC)c3c(-c4ccccc4)cc(=O)oc23)cc1 (centres undefined) | . | 81
Cc1cccc(C2=NC3(CCN(CC(=O)Nc4ccc(F)cc4)CC3)NC2=O)c1 | . | 68.7
O=[N+]([O-])c1ccc(N2CCCCCC2)nc1 | 99 | .
O=C(CC1CCN(S(=O)(=O)c2cccs2)CC1)NCc1ccccc1F | . | .
COc1ccc(N(CC(=O)NCc2cccnc2)S(C)(=O)=O)c(OC)c1 | . | .
OCC(O)C(O)C(O)C(O)C1SC(c2ccccc2)=NN1c1ccccc1 (centres undefined) | . | /
O=c1[nH]c2ccc(Cl)cc2c(-c2ccccc2)c1N1CCN(Cc2ccc3c(c2)OCO3)CC1 | . | 100
CC(NC(=O)Nc1cccc(Cl)c1)c1ccccc1 (centres undefined) | . | .
Cc1cc(O)cc2c1C(=O)C(=Cc1cccs1)O2 | . | .
CCOc1cc(-c2cccs2)cc(=O)c2c(C)oc(C)c12 | . | 55
O=C(CN1CCN(C2c3ccccc3-c3ccccc32)CC1)Nc1ccc(F)cc1 | . | .
O=C(Nc1cccc(F)c1)N1CCn2cccc2C1Cc1ccccc1 (centres undefined) | . | .
CNC(=O)C1CN(C(=O)CCC2CCCC2)CC12CCCC2 (centres undefined) | . | .
COc1ccc(C(=O)Nc2c3c(nn2-c2ccc(Cl)cc2)CS(=O)(=O)C3)cc1OC | . | .
Cc1cc2c(N3CCCC(C(=O)NCc4cccc(Cl)c4)C3)nccc2s1 (centres undefined) | . | .
CC1(C)Nc2sc3c(c2-c2nnnn21)CCCC3 | / | 56
Cc1[nH]nc(NC(=O)COCc2ccccc2)c1-c1ccc(F)cc1 | . | .
CCSc1nnc(NC(=O)Cc2csc(NC(=O)c3cnccn3)n2)s1 | . | 88
COc1ccc(OC)c(-c2csc(NC(=O)Nc3ccccc3C(F)(F)F)n2)c1 | . | .
CCN(C)c1nc(-c2cccc(F)c2F)c2c(N)n(-c3cccc(F)c3)nc2n1 | . | .
SMILES | Pf apPOL inh | mHTT-CaM PPI inh
O=C(CN1CCN(C(=O)c2cc(-c3ccco3)[nH]n2)CC1)c1ccco1 | 73 | 60
CSc1nnc2c(n1)OC(/C=C/c1ccco1)Nc1ccccc1-2 (centres undefined) | . | .
COc1ccccc1NC(=O)c1c(NCc2cccnc2)sc2c1CCC(C)C2 (centres undefined) | . | 80
CSc1ccccc1NC(=O)Cc1csc(NC(=O)c2ncccn2)n1 | . | 100
CCn1cc(/C=C2\C(=O)NC(=O)N(c3ccc(Br)cc3)C2=O)c2ccccc21 | . | .
Cc1ccc(-c2csc(NC(=O)c3ccc(Br)s3)n2)o1 | . | .
O=C(Nc1ccc(F)cc1)c1cnc(-c2ccccc2)nc1-c1ccncc1 | . | .
COc1ccc(CC(=O)Nc2ccc(N3CCCC3=O)c(OC)c2)cc1OC | . | .
COc1ccc(N2CCN(Cc3nc4cc(Cl)c(Cl)cc4[nH]c3=O)CC2)cc1 | . | 52.9
O=[N+]([O-])c1cccc(/C=C/c2nc(C=Nc3ccccc3)c(O)o2)c1 | . | .
COc1cccc(NC(=O)c2ccc([N+](=O)[O-])c(C)c2)c1 | . | .
O=Cc1cc(Cc2ccccc2)cc([N+](=O)[O-])c1O | . | 100
N#CC1=C(N)Oc2n[nH]c(-c3ccccn3)c2C1c1ccc2c(c1)OCO2 (centres undefined) | . | 62.0
Cc1ccnc(Nc2ccc(N3CCN(C(=O)C4CCCC4)CC3)nn2)c1 | . | 55
COc1ccc(C=C2SC(=S)N(CCc3ccc(O)cc3)C2=O)c(OC)c1 | . | 77
O=C(Nc1ccc(Nc2cc(-n3ccnc3)ncn2)cc1)c1ccco1 | . | .
Cc1ccc2c(c1)/C(=C/c1ccc(Br)cc1)c1cccnc1-2 | / | .
CN(C)CC(O)COc1ccc(C(C)(C)CC(C)(C)C)cc1 (centres undefined) | . | 99
COc1nn(C)cc1C(=O)Nc1ccc(C(=O)NCCC2=CCCCC2)cc1 | . | .
COc1ccc(OC)c(NC(=O)c2ccc(I)cc2)c1 | . | .
CC(C)C1C(=O)N(Cc2cn(CC3CCCCC3)nn2)CCS(=O)(=O)N1Cc1ccc(-c2ccc(F)cc2)cc1 (centres undefined) | . | .
CC(C)(C)N=C1Nc2ncccc2NC12CCN(C(=O)c1cc(-c3cccs3)[nH]n1)CC2 | . | 57
O=C(NCc1ccc(F)cc1)c1csc(-c2ccncc2)n1 | . | .
O=C1CC(c2ccc(Cl)cc2)CC2=C1C(c1ccccc1[N+](=O)[O-])Nc1ccccc1N2 (centres undefined) | . | .
Cc1ccccc1CN1C(=O)/C(=C/C(=O)O)Sc2ccccc21 | . | .
SMILES | Pf apPOL inh | mHTT-CaM PPI inh
COc1ccc(OC)c(C2CC(=O)Nc3n[nH]c(-c4ccccc4)c32)c1 (centres undefined) | . | 94
CCOc1cc(CN2CCN(Cc3ccccc3[N+](=O)[O-])CC2)ccc1OC | . | .
O=S(=O)(Nc1cccnc1)c1ccc2[nH]c3c(c2c1)CCCCC3 | . | .
COc1ccc(N2CCN(C(=O)c3ccc4c(c3)N(C)C(=O)C3CCCCN43)CC2)cc1 (centres undefined) | . | .
O=C1c2ccccc2C(=O)c2c(NC(=O)c3cc4ccccc4oc3=O)cccc21 | . | .
O=c1cccnn1CCNS(=O)(=O)c1ccccc1C(F)(F)F | . | .
O=C(Nc1nc(-c2ccccc2)c(-c2ccccc2)o1)c1cccs1 | . | 62.0

Source: PubChem BioAssay (University of Kansas High Throughput Screening Laboratory)
